# Granule exo inh: lytic granule exocytosis inhibition; TALL-104 LAMP-1 surface exposure, flow cytometry; cells stimulated with thapsigargin and PMA; hit rate 0.66% among 360,000; inhibition, % at 10 µM;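 active = inhibition above about 55%, limit read from the data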
# ABHD5 PLIN5 PPI: ABHD5-PLIN5 protein interaction inhibition. Q00G26+Q8WTS1. Split G. princeps luciferase complementation, luminescence, 4 h. inhibition, % at 4 µM. hit rate 0.78% among 360,000;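 active = inhibition above the mean inhibition across every tested compound plus 3 SD, cut at about 22% in these data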;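 also: 0% = DMSO only wells and the 100% control is not disclosed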
# TLR9-MyD88 block: blocks human TLR9 binding to MyD88; AID 504734; hit rate 0.21% among 340,000; inhibition, % at 4.98 µM; CHO BLA complementation TLR9-MyD88, CCF4 FRET ratio; Q9NR96+Q99836;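 active = inhibition above the mean over all tested compounds plus 3 SD, cut at about 21% in these data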;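 also: 0% = DMSO only wells and 100% = clavulanate BLA inhibitor control wells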
# B2AR ag: agonists of human beta-2 adrenergic receptor inducing internalization | P07550 | Am2.2-beta2AR cells, FAP receptor internalization, flow cytometry | response, % (concentration not given with the values) | hit rate 0.43% among 340,000;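 active = response above a set limit, near 3 SD of response in nonfluorescent compounds, cut at about 42% in these data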
# TLR4 MyD88 comp: blocks binding of human TLR4 to MyD88 | HeLa CL3-4 TLR4/MyD88 BLA complementation, FRET ratio | inhibition, % at 8.4 µM | hit rate 0.18% among 200,000; in the data active = inhibition above about 25%;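 also: 0% = vehicle and 100% = reference inhibitor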
# NOD2-RIPK2 inh: blocks binding of human NOD2 to RIPK2. O43353. CHO BLA complementation NOD2-RIPK2, CCF4 ratio. inhibition, % at 4.98 µM. hit rate 0.38% among 360,000. AID 624267; in the data active = inhibition above about 21%;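 also: 0% = vehicle only and 100% = reference blocker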
# Target sequence (O43353 whole entry, looked up): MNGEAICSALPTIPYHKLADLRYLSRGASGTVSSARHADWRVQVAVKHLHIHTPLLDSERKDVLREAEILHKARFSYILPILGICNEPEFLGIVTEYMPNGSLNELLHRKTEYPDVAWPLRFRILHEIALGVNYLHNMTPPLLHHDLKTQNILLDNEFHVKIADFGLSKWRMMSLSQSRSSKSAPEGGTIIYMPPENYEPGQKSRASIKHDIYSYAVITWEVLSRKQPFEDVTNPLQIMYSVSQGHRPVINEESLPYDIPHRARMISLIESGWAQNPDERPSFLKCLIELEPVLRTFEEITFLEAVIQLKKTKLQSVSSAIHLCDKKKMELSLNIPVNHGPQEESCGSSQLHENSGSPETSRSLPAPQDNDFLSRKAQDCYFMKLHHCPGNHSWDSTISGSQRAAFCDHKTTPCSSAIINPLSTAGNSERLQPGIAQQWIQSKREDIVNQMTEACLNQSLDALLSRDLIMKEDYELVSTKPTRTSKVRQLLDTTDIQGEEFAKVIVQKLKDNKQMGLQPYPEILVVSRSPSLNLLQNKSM
# Starred values were filed as active, the others as inactive; · = no result shown. In the library only some 2% were active in any assay of this set; here they are far more common.
SMILES,Granule exo inh,ABHD5 PLIN5 PPI,TLR9-MyD88 block,B2AR ag,TLR4 MyD88 comp,NOD2-RIPK2 inh
CNCc1ccccc1Sc1cccc(O)c1,1,9,-4,-10,-6,-8
Oc1ccc(/C=N/Nc2ccnc3cc(Cl)ccc23)c(O)c1O,-1,-17,-1,106*,·,-2
NS(=O)(=O)c1ccc(N/N=C/c2cn(-c3ccccc3)nc2-c2ccccc2)c([N+](=O)[O-])c1,-4,-2,4,81*,13,-1
O=C(Nn1c(COc2ccccc2)nc2ccccc2c1=O)C(Cl)(Cl)Cl,79*,0,-20,16,·,-11
COC(=O)C1=CN(c2cccc(OCc3ccccc3)c2)C(N)=C(C#N)C1c1ccc(-c2ccccc2)cc1 (configuration not stated),-1,4,·,·,·,4
COc1ccc(-c2cc(C(F)(F)F)nc(S(=O)(=O)CCCC(=O)Nc3cccc(O)c3)n2)cc1OC,-2,23*,·,·,12,-4
O=C(O)c1cccc(-n2c(/C=C/c3ccccc3)nc3ccccc3c2=O)c1,-7,-4,-10,17,·,5
COc1ccc2cc(CN(Cc3ccco3)Cc3nnnn3C3CCCCC3)c(=O)[nH]c2c1,0,-2,-7,-11,-6,-4
CC(C(=O)NCc1ccccc1)n1c(Cc2cc(F)cc(F)c2)nc2ccccc21 (configuration not stated),2,3,·,·,·,-3
O=C(O)CCN1C(=O)/C(=C\c2ccc(-c3nc4ccccc4s3)o2)SC1=S,43,-6,10,55*,5,-3
CCCCOc1ccc(Br)cc1/C(C)=N/NC1=NCCN1,30,13,-1,48*,0,18
CCC(C)(C)C1CCC2(CC1)NC(=O)N(CC(=O)N1CCN(c3ccccc3OC)CC1)C2=O (configuration not stated),-2,5,-2,·,·,-7
CC1(C)CC[C@]2(C(=O)n3ccnc3)CC[C@]3(C)[C@H](C(=O)C=C4[C@@]5(C)C=C(C#N)C(=O)C(C)(C)[C@@H]5CC[C@]43C)[C@@H]2C1,25,3,-8,59*,·,-5
COc1cccc(CNc2nc(NC(C)C)nc3ccsc23)c1,7,1,·,·,·,-7
C#CCOCCOCCOCCNc1nc(N2CCN(C(=O)Cn3cc(CCCCN)nn3)CC2)nc(N2CCN(C(=O)Cn3cc(CCCCN)nn3)CC2)n1,-19,0,-9,2,-2,-6
CCN(CC)C(=O)C1=C(C)N(Cc2ccc(C(C)(C)C)cc2)C(=O)C(CC(=O)NCC2CCCCC2)C1 (configuration not stated),-7,8,-12,·,·,-3
Clc1ccc(-c2ccc(/C=N/Nc3cc(N4CCOCC4)nc(N4CCOCC4)n3)o2)cc1,83*,2,-13,27,-38,2
CC(=O)OCCN(C)c1cc(SC(C)C)c2nonc2c1[N+](=O)[O-],9,-6,-4,17,0,-2
COc1ccc(NC(=O)Nc2ccc(OCc3ccccc3)cc2)cn1,6,-11,-8,14,·,-2
O=C1/C(=C/c2ccncc2)SC(=S)N1Nc1ccccc1,61*,-15,·,7,·,2
COC(=O)[C@@]12C[C@@H](CC(=O)NCCc3ccccc3OC)C(=O)N(CCc3ccc(OC)c(OC)c3)C1=CCC(C)(C)C2,-3,10,·,·,·,1
CCCc1nc2c(=O)n(C)c(=O)nc-2n(C)n1,20,6,-6,80*,-11,8
CC1(C(=O)NCc2ccc3c(c2)OCO3)CCN1Cc1csc2ccccc12 (configuration not stated),-2,7,·,·,·,15
O=C(COc1ccc(Cl)cc1Br)NCC(c1ccco1)N1CCCC1 (configuration not stated),12,0,-4,-7,·,11
C/C(=N\NC(=S)NCCc1ccccc1)c1ccc(Cl)cc1Cl,88*,-7,-7,-8,·,-19
CC12CC3OC3CC1CCC1C2CCC2(C)C1CCC21OCCO1 (configuration not stated),-5,0,1,76*,·,-12
CC(=O)N(C(C)=O)c1ccc(Oc2ccc(Oc3ccc(N(C(C)=O)C(C)=O)cc3)cc2)cc1,-3,9,-9,·,·,8
COC(=O)Cn1ccnc1[N+](=O)[O-],4,-4,-1,·,·,1
CCOC(=O)c1sc2ncn(/N=C/c3ccc(O)c(OC)c3)c(=O)c2c1C,105*,-8,-11,5,-7,0
O=C(O)c1cccc2c1C(=O)c1ccc(N3CCCC3)cc1S2(=O)=O,18,2,9,-9,·,9
